Experiments:
Experiment in all cases: PBM binding z-score (relative to random genomic background probes); higher = stronger binding; sequences stand for … in GC…GCGATTGACAGCGTAGAATGAAGG
[1] = test system: PPARg:RXRa DBDmut IVT, anti-RXR (DBD mutation: RXRa K156A/R161A, NR concentration 270 nM, RXRa partner concentration 90 nM)
Summary of the method: (§1)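 The probes on custom Agilent 4×180K protein-binding microarrays were double-stranded, with 34-nt variable regions bearing direct-repeat seeds, single-nucleotide variants, half-site ablations and random human genomic background sequences. Incubation lasted 1 h with ligand-free nuclear receptor dimers in PBS pH 7.4, 2% milk, 0.02% Triton X-100, 1 mM DTT, 0.2 mg/mL BSA and 0.4 mg/ml salmon testes DNA. Antibodies against each partner (one per run) detected bound dimers, and fluorescence scans were regression-normalized. Binding z-scores take the random background probes as reference.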

[2] = test system: PPARg:RXRa IVT, anti-PPARg (NR concentration 270 nM, RXRa partner concentration 90 nM)
Summary of the method: as §1

[3] = test system: PPARg DBDmut:RXRa IVT, anti-PPARg (DBD mutation: PPARg1 K132A/R137A, NR concentration 270 nM, RXRa partner concentration 90 nM)
Summary of the method: as §1

[4] = test system: PPARg DBDmut IVT, anti-PPARg (DBD mutation: PPARg1 K132A/R137A, NR concentration 270 nM)
Summary of the method: as §1

[5] = test system: PPARg homodimer (NR concentration 180 nM)
Summary of the method: as §1

[6] = test system: PXR:RXRa (NR concentration 270 nM, RXRa partner concentration 90 nM)
Summary of the method: as §1

[7] = test system: PXR homodimer (NR concentration 270 nM)
Summary of the method: as §1

[8] = test system: RARa:RXR (NR concentration 270 nM, RXRa partner concentration 90 nM)
Summary of the method: as §1

[9] = test system: RARa homodimer (NR concentration 270 nM)
Summary of the method: as §1

[10] = test system: RARb:RXRa (NR concentration 270 nM, RXRa partner concentration 90 nM)
Summary of the method: as §1

Sequence | PBM binding z-score [1] | PBM binding z-score [2] | PBM binding z-score [3] | PBM binding z-score [4] | PBM binding z-score [5] | PBM binding z-score [6] | PBM binding z-score [7] | PBM binding z-score [8] | PBM binding z-score [9] | PBM binding z-score [10]
ACTATTAGTTGACTCAGGGCAACCGATACGACGC | 0.402 | 0.739 | 1.01 | 1.08 | 0.52 | 0.329 | 0.569 | 0.544 | 0.791 | 0.893
TCATCTAGGTAAAGGTGAAAGTCGAACGATATGA | 4.03 | 4.69 | 1.07 | 0.677 | 1.57 | 0.89 | 0.0192 | 1.61 | 0.277 | 2.05
TCTGCTCGGTCAACGATGGTCAGCTAATCTGCTA | 1.1 | 1.1 | -0.37 | -0.828 | -0.45 | -0.246 | -1.09 | -0.0627 | -0.906 | 2.59
ATATATAGGTTAAGGGTCATTCAGGTTGGTTCGC | 7.29 | 7.49 | 2.46 | 2.9 | 4.36 | 5.67 | 3.53 | 6.57 | 3.52 | 3.92
TCTGGTAGGTCAGTTGGTCAGCTAACGAGCTGCC | 3.49 | 4.52 | -0.0249 | -0.0633 | 1.33 | 0.675 | -0.287 | 0.778 | 0.532 | 3.62
TTACCAAGGTGAAAGGGCGTTGATGCACGCCTTG | 1.85 | 3.87 | 0.557 | 0.204 | 0.404 | 1.14 | -0.361 | 1.94 | -0.167 | 1.88
GCGACTGGGGCATCAGCAGGTTACCACAACTTAA | 3.58 | 3.42 | -0.499 | -0.426 | 0.249 | 0.125 | -0.569 | 0.565 | -0.456 | 0.902
TCTATTTGGTCAAAGGTCACACACTCGAAATGCG | 3.39 | 6.25 | 3.22 | 2.73 | 5.3 | 5.91 | 1.76 | 7.03 | 3.85 | 5.42
ACTGACAGGTGATGAAGGTAACTCAGGCTATCAT | 0.252 | 0.675 | 0.404 | -0.0306 | -0.378 | -0.393 | -0.233 | -0.039 | 0.284 | 0.224
GATGCAGGGTCAAGGCCAGAGTACGCGTATTGAT | 1.47 | 3.42 | -0.201 | -0.81 | 1.2 | 3.59 | 0.224 | 3.86 | 0.306 | 4.54
CCTACTGCGCCATCAGGTCATTGATATCAACGTT | 0.542 | 1.25 | -0.701 | 0.364 | 1.76 | 1.98 | 0.943 | 2.03 | 0.602 | 1.76
CGAATTAGGTCATTGACAGGACAGTGAATAGTAA | 8.21 | 7.99 | 4.24 | 2.12 | 2.32 | 1.77 | 0.55 | 2.57 | 0.994 | 3.73
CGAACTAGGTCATCCAGGACAGTGGATACATTGA | 7.91 | 7.98 | 1.6 | 0.738 | 2.41 | 1.89 | 1.23 | 2.52 | 1.24 | 4.03
CCTACTGGGCCAAGGTCAGTGATCAGTCAAAGCA | 3.15 | 4.03 | 0.453 | -1.43 | 1.3 | 1.14 | -0.136 | 1.75 | -0.243 | 2.89
TTACCAAGGTGAGCTGCGGTCGTTGATCCAACTC | 0.329 | 1.64 | 0.125 | -0.586 | -0.584 | 1.38 | -0.459 | 0.61 | -0.775 | 1.07
ATATGTAGGTTGAGGGTCATTCAGGTTGGTTCGC | 4 | 4.86 | 1.94 | 0.913 | 3.16 | 4.49 | 2.53 | 3.89 | 1.57 | 2.57
CCGATTGGGGCATAAGGTTACCATAAGCCAGCCC | 1.21 | 1.53 | -1.1 | -1.31 | 0.682 | 0.17 | -0.12 | 1.42 | -0.579 | 1.66
CATACAGGGTCAGCTAGGCCAAAGTAGGGACGGC | 0.935 | 2.57 | 0.812 | 0.367 | 1.48 | 2.55 | 0.23 | 3.25 | 0.847 | 4.14
TAGCCTAGCTCATTGGGCCAGTATAGTACGCATC | 0.043 | -0.244 | -0.824 | -1.08 | -1.36 | -0.795 | -0.368 | -0.451 | -1.17 | -0.719
TTACCAAGGTGAATGGTCGTTGATGCACGCCTTG | 2.03 | 2.67 | 0.334 | 0.253 | 0.0353 | 0.0282 | -0.612 | 0.364 | 0.953 | 1.46
AGGCAAAGTTCAGGACGAGGTAACGTAAAGCACG | -0.11 | 1.19 | 0.287 | -0.24 | 2.28 | 2.89 | 1.59 | 2.82 | 1.16 | 4.26
CAAACTAGGTCACGAAAGGTCTAAGTCGAATGAC | 8.65 | 9.08 | 1.37 | 1.82 | 2.76 | 3.68 | 0.0383 | 3.59 | 0.679 | 4.39

Sequence | PBM binding z-score [1] | PBM binding z-score [2] | PBM binding z-score [3] | PBM binding z-score [4] | PBM binding z-score [5] | PBM binding z-score [6] | PBM binding z-score [7] | PBM binding z-score [8] | PBM binding z-score [9] | PBM binding z-score [10]
TCTTGTAGATCAATAGAGGTTAAGAACGTGCGCT | 1.69 | 1.17 | 0.658 | 1.03 | 0.496 | 1.51 | 0.111 | 1.83 | 0.544 | 0.956
CTACCAAGGTGAACAAGGTCGTTAATTACTATTC | 2.2 | 2.78 | 0.73 | 0.27 | 1.17 | 2.76 | 1.14 | 2.57 | 0.262 | 2.11
CCGACTGGGGCATGGTTACCATAACGCACAGCCA | 2.18 | 2.5 | -0.776 | -0.933 | -0.129 | -0.696 | -0.585 | -0.433 | -0.847 | 0.396
ACTATTAGTTGAGAGGAGGGCAACCGATAGGTTG | 0.402 | 0.862 | 0.559 | 0.202 | 0.333 | 0.447 | 0.403 | 0.168 | 0.97 | 0.991
ACTAGTTGGTCAGCTGAAGTCACACACAATTCGG | 0.924 | 0.828 | 0.539 | 0.649 | 0.462 | -0.105 | -0.357 | 0.136 | 0.213 | 0.828
CGTGCAAGGTCATAGGAGGTCAGTGAAGACAGAT | 3.54 | 4.74 | 1.77 | -0.0772 | 4.07 | 7.21 | 4.19 | 6.63 | 2 | 5.41
ACTAATAGTTGACTTAGGGCAACCGATACGACGC | 0.0501 | 0.335 | 0.861 | 0.863 | 0.622 | 0.0101 | 0.295 | 0.399 | 0.56 | 1.01
TCTAGCAGGCCAGTGGGTCACTCAAGAGGTACGG | 2.62 | 3.66 | -0.249 | -0.535 | -0.0883 | 0.324 | -0.497 | 1.16 | -0.945 | 1.48
CAAACTAGGTCACCGGAAGGTCAAAGTCCGCATG | 8.69 | 8.91 | 2.7 | 2.01 | 6.37 | 5.88 | 1.99 | 6.98 | 2.38 | 5.37
TAGCCTAGGTCAGATCGGGCCTGTATACGCTATA | 0.244 | 1.36 | -0.328 | 0.156 | 0.016 | 0.238 | -0.728 | 1.22 | -0.734 | 2.8
CCTACTGGGCCACGAGAGGTCATTGATTCAGTGA | 6.03 | 5.58 | -0.253 | -0.977 | 3.46 | 5.52 | 2.52 | 5.15 | 1.39 | 3.27
CAAACTAGGTAACGAAAGGTCAAAGTCGAATGAC | 7.04 | 6.76 | 1.27 | 1.33 | 3.34 | 5.5 | 1.94 | 5.55 | 2.01 | 4.38
AACACAGGGTCATCGTAGGCCAGAGTACGCACAG | 2.2 | 3.46 | 1.2 | 0.514 | 2.34 | 4.91 | 0.707 | 4.91 | 0.823 | 4.3
GCTAGCAGGCCATTAGGGTCACTCAATGACGGGC | 1.02 | 1.61 | -0.521 | -1.36 | 0.4 | 2.86 | 1.38 | 2.85 | -0.0554 | 2.42
TCTGCTCGGTCAGTTGGTCAGCTAACGAGCTGCC | 0.685 | 0.74 | -0.215 | 0.0745 | -0.826 | -0.447 | -1.11 | -0.352 | -1.55 | 1.73
AGATGTAGGTTACATCCGGGTCATTCAGGCTATG | 7 | 7.07 | 0.707 | 1.29 | 1.58 | 3.72 | 2.06 | 3.68 | -0.0966 | 2.24
CCTGCCAGGTCATGGTCAGCTAATCTACAGTATG | 2.15 | 2.35 | -0.561 | -0.338 | 1.2 | 2.16 | 0.231 | 2.61 | -0.0161 | 3.78
CAAACTAGGTCAAGAGGTCGAAGTCCGCTTCCCG | 8.31 | 7.97 | 1.18 | 0.351 | 3.87 | 3.56 | 0.441 | 4.93 | 1.54 | 4.44
TCGTGTAGGTTACCAATGGGGCATTCAGCTTTCT | 3.06 | 2.01 | 0.246 | 0.154 | 1.17 | 0.375 | -0.304 | 0.543 | -0.0616 | 1.31
CCTAGTTGGTCAAGGACACACACGCTATAGGTAC | 1.07 | 1.39 | 0.248 | -0.0353 | 0.735 | 0.0768 | 0.977 | 1.06 | 1.89 | 1.51
AGTCAAAGTTCACTAGGTAGCGTAAGATTCAGCT | 1.37 | 3.4 | 0.246 | 0.621 | 2.62 | 4.12 | 2.83 | 3.01 | 1.33 | 4.68
CTCGAAAGGACGTGCTCAGGTGAGTATACCAAAC | -0.218 | -0.388 | -0.653 | -0.179 | -0.0329 | -0.345 | -0.1 | 0.0274 | -0.22 | 0.749
